Compound activity: PubChem BioAssay, several laboratories
Most compounds without a hit are left out; they make up all but 10% or so of the library.
Insulin prom inh: inhibitors of insulin promoter-driven GFP, primary screen, imaging, TRM-6 cells (human fetal islet line), eGFP reporter, cell count | reporter expression induced with tamoxifen | inhibition, % at 2 µM | hit rate 0.9% among 130,000 | AID 1273, 2008;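 active = inhibition above the mean plus 3 SD, with well images judged a real hit on visual review, cut at about 60% in these data, passing the limit was not always enough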
L major viab: Leishmania major promastigote growth inhibition, primary screen; inhibition, % at 10 µM; Leishmania major promastigotes, resazurin fluorescence viability; hit rate 9% among 200,000; in the data active = inhibition above about 50%;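 note: promastigotes grown with compound for 44 hours at 28 °C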
ROMK mod: ROMK potassium channel modulators, primary screen, cell-based, thallium flux, MLSMR library | Tet-inducible ROMK, thallium flux fluorescence; actives lie on both sides | ATP-sensitive inward rectifier potassium channel 1 (Homo sapiens), P48048 | AID 1918, 2009 | B-score at 10 µM | hit rate 2% among 130,000;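 active = signal ratio slope over the read window, or its plate-corrected B-score, at least 3 SD from the plate mean, either direction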;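 note: B-score of the F/F0 ratio slope over 7 to 12 s after thallium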
p97 inhibitor: inhibitors of human p97 ATPase, primary screen, biochemical. hit rate 0.42% among 220,000. Transitional endoplasmic reticulum ATPase (Homo sapiens), P55072. inhibition, % at 8 µM. recombinant p97 ATPase, Kinase-Glo ATP luminescence, 3 h. AID 1481, 2009; in the data active = inhibition above about 15%;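 note: 0% = DMSO vehicle and 100% = wells lacking enzyme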
Target sequence (P55072 whole entry, looked up): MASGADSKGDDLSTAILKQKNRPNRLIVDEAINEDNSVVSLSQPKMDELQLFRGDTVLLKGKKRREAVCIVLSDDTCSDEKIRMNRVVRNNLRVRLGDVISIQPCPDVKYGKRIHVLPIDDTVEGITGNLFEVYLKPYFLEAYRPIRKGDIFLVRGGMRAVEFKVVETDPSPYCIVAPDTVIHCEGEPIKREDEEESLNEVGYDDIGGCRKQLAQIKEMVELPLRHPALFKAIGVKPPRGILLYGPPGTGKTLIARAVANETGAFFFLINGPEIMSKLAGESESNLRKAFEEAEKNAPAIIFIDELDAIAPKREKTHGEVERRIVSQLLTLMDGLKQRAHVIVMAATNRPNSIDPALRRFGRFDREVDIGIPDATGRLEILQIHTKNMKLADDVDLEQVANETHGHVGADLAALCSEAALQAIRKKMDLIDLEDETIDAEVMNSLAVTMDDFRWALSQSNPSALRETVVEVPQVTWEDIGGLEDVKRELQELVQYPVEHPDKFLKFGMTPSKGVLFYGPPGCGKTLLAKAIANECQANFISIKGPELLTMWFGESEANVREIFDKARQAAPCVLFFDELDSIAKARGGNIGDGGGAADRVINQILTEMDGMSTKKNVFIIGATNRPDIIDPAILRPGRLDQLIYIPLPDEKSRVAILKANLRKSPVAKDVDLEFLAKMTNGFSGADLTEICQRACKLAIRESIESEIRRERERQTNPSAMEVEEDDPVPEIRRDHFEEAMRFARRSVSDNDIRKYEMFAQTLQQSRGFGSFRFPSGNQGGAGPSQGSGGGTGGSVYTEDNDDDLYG
PTEN del growth: growth suppression of PTEN-null HCT116, primary screen, cell-based, CellTiter-Glo. hit rate 1.2% among 140,000. HCT116 PTEN-null viability, 60 h; hits give low values. viability, % at 10 µM. AID 827, 2007;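 active = viability at or below a set limit, 4 SD under the median of all tested compounds, cut at about 3.7% in these data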;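 note: PTEN knockout HCT116 line with beta catenin targeted HCT116 as companion control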
bCat KO growth: primary screen for growth suppressors in beta-catenin knockout HCT116 cells (colon tumor, human) | viability, % at 10 µM | HCT116 beta-catenin knockout viability, CellTiter-Glo, 60 h; hits give low values | AID 818, 2007 | hit rate 1.5% among 140,000;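 active = viability at or under a set limit, the compound median less 4 SD, cut at about 6% in these data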;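 note: 0% = Hyamine 1622 control at 20 µM and 100% = untreated cell control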
The depositor's hits bear a star; i = inactive; . = no result shown.

SMILES	Insulin prom inh	L major viab	ROMK mod	p97 inhibitor	PTEN del growth	bCat KO growth
CC1CCc2nc(N)c(C#N)c(-c3ccncc3)c2C1 (stereo unspecified)	.	-6	-0.48	5	96	92
Cc1cc(C(=O)CN2C(=O)NC3(CCCc4sccc43)C2=O)c(C)n1-c1ccc(Cl)cc1 (stereo unspecified)	-4	84*	.	8	67	72
COc1ccc(/C=C2\CCc3ccccc3C2=O)cc1Cn1nc(C)cc1C	-25	74*	-0.022	-4	12	17
Cc1ccc(Cn2cnc3ccccc32)cc1	-19	78*	-1.3	-3	76	74
COc1ccc(NC(=S)N2CCN(C/C=C/c3ccccc3)CC2)cc1	.	86*	.	-5	88	85
O=S(=O)(/N=C/c1c(O)ccc2ccccc12)c1cccs1	31	-10	0.94	3	91	101
CCOc1ccc(S(=O)(=O)N2CCN(c3ccccc3OC)CC2)c2cccnc12	-21	2	-0.15	-5	72	78
CC(=O)Nc1ccc(Nc2ncnc3c2cnn3-c2ccc(C)cc2C)cc1	.	68*	0.28	-3	104	87
CCCCOc1ccc(C(=O)N/C(=C\c2ccc(OC)cc2)C(=O)OCc2ccco2)cc1	.	96*	0.31	3	71	88
Cc1ccc(S(=O)(=O)N2CCN(C3CCC(c4ccccc4)CC3)CC2)cc1 (stereo unspecified)	.	96*	.	7	87	96
C/C(=N\n1nnnc1Nc1ccccc1)c1ccc(N)cc1	-29	2	-0.14	-3	92	110
Cc1cc(C)nc(NC(=O)/C=C/c2ccccc2Cl)n1	26	0	.	1	76	70
COc1ccc(CN2CCN(Cc3ccccc3)C(CCO)C2)cc1OC (stereo unspecified)	.	2	1.6	0	.	.
CCOC(=O)CC(=O)CSc1ncnc2c1nnn2-c1ccc(OC)cc1	-44	-5	-0.42	1	.	.
COc1ccc(CNC(=O)CCC(=O)N2CCN(S(=O)(=O)c3ccc(Cl)cc3)CC2)cc1	.	-1	-1.2	3	.	.
CCOC(=O)C(C)Sc1ncc(-c2ccccc2)cn1 (stereo unspecified)	0	-4	0.34	1	.	.
COc1ccc(-n2c3c(cc(C(=O)NCc4ccco4)c2=O)C(=O)CC(C)(C)C3)cc1	.	55*	1.1	-7	.	.
O=C(NCC1(c2ccccc2)CCCC1)c1ccccc1Br	-43	55*	0.011	-3	90	85
Cc1ccc(C)c(N2CCN(C(=O)CCNC(=O)Cn3ccc4ccccc4c3=O)CC2)c1	-7	-5	-0.0011	2	87	82
COc1ccc(-n2c(SC(CN3CCCCC3)CN3CCCC3=O)nc3ccccc3c2=O)cc1 (stereo unspecified)	-13	-6	.	0	70	80
CC1=CC(C#N)(C#N)C(C#N)(C#N)C(c2ccccc2)N1 (stereo unspecified)	3	-4	.	4	99	103
COc1cccc(OC)c1OCCNC(C)(C)C	.	-3	0.37	0	105	89
CCC(=O)NC(c1ccccc1)c1c(OC(C)=O)ccc2ccccc12 (stereo unspecified)	.	1	-0.18	-6	.	.
CC1=C(C(=O)OC2CCCCCC2)C(c2ccc(C)o2)C2=C(CCCC2=O)N1 (stereo unspecified)	30	25	-1.2	-3	70	66
CS(=O)(=O)N1CCN(CC2CC3C=CC2C3)CC1 (stereo unspecified)	13	93*	-0.49	-6	96	104
SMILES	Insulin prom inh	L major viab	ROMK mod	p97 inhibitor	PTEN del growth	bCat KO growth
COCCn1c(-c2ccc(Cl)cc2)cnc1SCC(=O)NCCc1ccc(OC)c(OC)c1	-44	70*	-0.97	-9	60	48
O=C(NCCc1ccccc1)c1cccs1	11	-6	0.37	1	107	99
Cc1nn(C)cc1/C=N/NC(=O)Cn1cncn1	.	.	.	-9	.	.
CCOc1cc(NC(=S)Nc2ccccc2)c(OCC)cc1NC(=O)c1ccccc1	-67	88*	.	-1	102	92
CCN(CC)c1ccc(/C=N/NC(=S)NCc2ccco2)cc1	100*	3	-0.074	0	65	64
O=C(NCCCN1CCOCC1)c1csc2c1CCCC2	.	85*	-0.64	6	99	89
CC(C)(C)NC(=O)C(c1ccncc1)N(C(=O)c1csnn1)c1cccc2ccccc12 (stereo unspecified)	.	-5	-0.5	-2	.	.
Nc1c(N(C(=O)Nc2ccc(Cl)c(Cl)c2)C2CCCC2)c(=O)[nH]c(=O)n1Cc1ccccc1	2	-2	1.3	4	1.4*	1.4*
CCOC(=O)C1CCN(C/C=C/c2ccccc2OC)CC1	-17	78*	.	0	85	70
Cn1c(N)c(C(=O)COC(=O)C2(c3ccccc3F)CCCC2)c(=O)n(C)c1=O	.	79*	0.23	-3	82	93
OC(COc1ccc(C2C=CCC2)cc1)CN1CCCCC1 (stereo unspecified)	21	97*	-0.92	7	69	67
O=C(Nc1ccccc1Cl)OCc1cncs1	67*	0	-1.5	-2	.	.
Cc1ccc(S(=O)(=O)Oc2ccc(C)cc2/C=N/N=C2\NC(=O)C(C)S2)cc1 (stereo unspecified)	79*	8	0.28	-2	88	92
C(=N\Nc1nc2ccccc2[nH]1)/c1cccs1	3	98*	.	-2	89	94
O=C1C2C3c4ccccc4C(c4ccccc43)C2C(=O)N1Cc1ccccn1 (stereo unspecified)	-77	21	.	-2	.	.
COc1ccc(Cl)cc1NC(=O)COC(C)=O	.	-7	-0.019	5	.	.
N#CCCN(Cc1cccnc1)C(=S)NC(=O)C1CC1	41	-1	0.31	4	.	.
NNC(=O)c1csc(-c2ncc(C(F)(F)F)cc2Cl)n1	.	.	.	-6	.	.
COC(=O)C1=C(O)/C(=C\c2ccc(CNS(=O)(=O)c3ccc(Cl)cc3)o2)N=C1C	-38	53*	.	6	93	92
Cc1c(Cl)cccc1-n1c(SCC(=O)NCc2cccs2)nnc1-c1ccncc1	91*	40	.	0	94	98
Cc1ccc(-c2cc(C(F)F)n3ncc(C(=O)N4CCN(c5cccc(C)c5C)CC4)c3n2)cc1	16	58*	0.14	3	8	3.2*
Cc1[nH]c2ccccc2c1C(=O)CSc1nc2ccccc2c(=O)n1CCCN1CCOCC1	-24	29	-0.27	2	57	58
COc1ccccc1NS(=O)(=O)c1cc(NC(C)=O)ccc1N1CCCCC1	.	43	0.93	-2	.	.
COc1ccc(Br)cc1CNC(=O)CCCc1cn(C)c2ccccc12	-60	-2	-0.04	-6	80	94
O=c1c2ccccc2c(C=Nc2cccc(S(=O)(=O)NCc3ccco3)c2)c(O)n1-c1ccc(Cl)cn1	.	51*	.	0	87	90
CC(=O)c1ccc(Sc2ccccn2)c([N+](=O)[O-])c1	.	.	0.057	-6	.	.
Cc1ccc(S(=O)(=O)N2CCOCC2)cc1C(=O)NNC(=O)c1ccoc1C	-20	-4	-0.014	6	.	.
Cc1cccc(N2C(=O)CC(N3CCN(c4ccccn4)CC3)C2=O)c1 (stereo unspecified)	.	-6	0.069	5	.	.
